Structures can show the parent of a compound that is named as a salt. ± gives the standard deviation of the averaged measurements. In all, about 1,300 compounds were measured (“normalised cell viability”: median about 1, lowest 2% from about 0.15 on). Many of the other results were omitted from the sample, so the lowest values are more common in it than they were.
Test system: V-C8 + BRCA2 (BRCA2-proficient hamster cells)
Assay: normalised cell viability (fraction of plate median); higher = more viable cells (less toxic)
Conditions: 5 µM
Procedure, shortened: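 In two screens, library drugs at 5 μM were given for 3 days (screen 1) or 6 days (screen 2) to hamster V-C8 cells without BRCA2 and V-C8 cells with BRCA2 restored, seeded 24 h earlier in 96-well plates. A resazurin assay gave the cell viability readout, expressed as modified robust per cent of sample against the plate median, with triplicate wells averaged.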

| Compound | normalised cell viability (treatment time: 3 days) | normalised cell viability (treatment time: 6 days) |
| --- | --- | --- |
| CC(C)Cn1cnc2c(N)nc3ccccc3c21 [Imiquimod] | 1.02 ± 0.042 | 1.019 ± 0.0077 |
| Cc1cc2cc3c(C)cc(=O)oc3c(C)c2o1 [Trioxsalen] | 0.991 ± 0.036 | 0.818 ± 0.12 |
| CN(C)CCC=C1c2ccccc2C=Cc2ccccc21 [Cyclobenzaprine hydrochloride] | 1.06 ± 0.062 | 1.08 ± 0.034 |
| Cc1cccc(N(C)C(=S)Oc2ccc3ccccc3c2)c1 [Tolnaftate] | 1.02 ± 0.027 | 1.04 ± 0.044 |
| O=C(O)c1ccccc1OP(=O)(O)O [Fosfosal] | 0.966 ± 0.055 | 1.06 ± 0.1 |
| O=C(O)CCC(=O)Nc1ccc(S(=O)(=O)Nc2nccs2)cc1 [Succinylsulfathiazole] | 0.979 ± 0.083 | 1.04 ± 0.04 |
| Clc1cc(Cl)c(OCC#CI)cc1Cl [Haloprogin] | 0.278 ± 0.01 | 0.247 ± 0.048 |
| Nc1c2ccccc2nc2ccccc12 [Aminacrine] | 0.139 ± 0.0043 | 0.156 ± 0.024 |
| Cc1cc(=O)n(-c2ccccc2)n1C [Antipyrine] | 0.997 ± 0.038 | 1.02 ± 0.046 |
| COC(=O)Nc1nc2cc(C(=O)c3ccccc3)ccc2[nH]1 [Mebendazole] | 0.163 ± 0.013 | 0.151 ± 0.0072 |
| Cc1cc(/C=C/c2ccc3cc(N(C)C)ccc3[n+]2C)c(C)n1-c1ccccc1 [Pyrvinium pamoate] | 0.144 ± 0.0086 | 0.171 ± 0.014 |
| OCCN1CCN(CCCN2c3ccccc3Sc3ccc(C(F)(F)F)cc32)CC1 [Fluphenazine dihydrochloride] | 0.825 ± 0.062 | 0.662 ± 0.096 |
| O=C(CCCN1CC=C(n2c(=O)[nH]c3ccccc32)CC1)c1ccc(F)cc1 [Droperidol] | 1.05 ± 0.013 | 1.07 ± 0.015 |
| Cc1ccc(Cl)c(Nc2ccccc2C(=O)O)c1Cl [Meclofenamic acid sodium salt monohydrate] | 1.02 ± 0.068 | 1.08 ± 0.084 |
| O=C1c2cccc(O)c2C(=O)c2c(O)cccc21 [1,8-Dihydroxyanthraquinone] | 0.853 ± 0.051 | 0.914 ± 0.076 |
| Clc1ccc(COC(Cn2ccnc2)c2ccc(Cl)cc2Cl)cc1 (stereo not drawn) [Econazole nitrate] | 1 ± 0.025 | 1.04 ± 0.049 |
| N=C(NCCCCCCNC(=N)NC(=N)Nc1ccc(Cl)cc1)NC(=N)Nc1ccc(Cl)cc1 [Chlorhexidine] | 0.117 ± 0.0076 | 0.103 ± 0.0066 |

| Compound | normalised cell viability (treatment time: 3 days) | normalised cell viability (treatment time: 6 days) |
| --- | --- | --- |
| CN1CCCN=C1/C=C/c1cccs1 [Pyrantel tartrate] | 1.04 ± 0.05 | 1.03 ± 0.026 |
| CC(C)NCC(O)c1ccc2ccccc2c1 (stereo not drawn) [Pronethalol hydrochloride] | 0.972 ± 0.037 | 0.995 ± 0.041 |
| COc1cc(OC)c(C(=O)CCCN2CCCC2)c(OC)c1 [Buflomedil hydrochloride] | 1.04 ± 0.096 | 1.07 ± 0.025 |
| CN1C(C)(C)CCCC1(C)C [Pempidine tartrate] | 1.1 ± 0.035 | 1.007 ± 0.0034 |
| O=C1C(O)=C([C@H]2CC[C@H](c3ccc(Cl)cc3)CC2)C(=O)c2ccccc21 [Atovaquone] | 0.958 ± 0.012 | 0.922 ± 0.04 |
| C[C@@H]1CN(c2c(F)c(N)c3c(=O)c(C(=O)O)cn(C4CC4)c3c2F)C[C@H](C)N1 [Sparfloxacin] | 1.027 ± 0.009 | 1.05 ± 0.056 |
| CCN(CC)CCOCCOC(=O)C1(c2ccccc2)CCCC1 [Carbetapentane citrate] | 0.163 ± 0.0089 | 0.181 ± 0.0049 |
| O=C(OCCOCCO)c1ccccc1Nc1cccc(C(F)(F)F)c1 [Etofenamate] | 0.988 ± 0.045 | 0.987 ± 0.061 |
| NS(=O)(=O)c1cc2c(cc1C(F)(F)F)NC(Cc1ccccc1)NS2(=O)=O (stereo not drawn) [Bendroflumethiazide] | 0.992 ± 0.096 | 1.03 ± 0.032 |
| O=C(O[C@@H]1C[C@@H]2C[C@H]3C[C@H](C1)N2CC3=O)c1c[nH]c2ccccc12 [Dolasetron mesilate] | 1.06 ± 0.19 | 1.02 ± 0.03 |
| Cn1cnc([N+](=O)[O-])c1Sc1ncnc2[nH]cnc12 [Azathioprine] | 0.93 ± 0.032 | 0.93 ± 0.045 |
| COc1ccc(NS(=O)(=O)c2ccc(N)cc2)nn1 [Sulfamethoxypyridazine] | 0.879 ± 0.062 | 0.892 ± 0.069 |
| NC(N)=Nc1nc(CSCC/C(N)=N/S(N)(=O)=O)cs1 [Famotidine] | 1.16 ± 0.079 | 1.1 ± 0.096 |
| COC(=O)Nc1nc2cc(Sc3ccccc3)ccc2[nH]1 [Fenbendazole] | 0.183 ± 0.0078 | 0.179 ± 0.017 |
| CCOC(=O)[C@H](CCc1ccccc1)N[C@H]1CCc2ccccc2N(CC(=O)O)C1=O [Benazepril HCl] | 1.03 ± 0.018 | 1.07 ± 0.029 |
| NCC[C@H](O)C(=O)N[C@@H]1C[C@H](N)[C@@H](O[C@H]2O[C@H](CN)[C@@H](O)[C@H](O)[C@H]2O)[C@H](O)[C@H]1O[C@H]1O[C@H](CO)[C@@H](O)[C@H](N)[C@H]1O [Amikacin hydrate] | 0.584 ± 0.023 | 0.699 ± 0.089 |
| CCOC(=O)/C=C(C)/C=C/C=C(C)/C=C/c1c(C)cc(OC)c(C)c1C [Etretinate] | 1.01 ± 0.043 | 1.13 ± 0.071 |

— the supplement of paper PMC6609913
